ATXN2 expr inh: inhibitors of ATXN2 expression | HEK-293 ATXN2-luciferase reporter, luminescence, 24 h | Potency, µM (top dose mostly 57 µM), hits mostly inhibitors | hit rate 0.72% among 360,000 | AID 1745845; further: nearly all actives have a fitted effect of over 55% in size
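qHTS (up to 57 uM final) was run with 24 h compound exposure of reporter cells at 37 °C. Each well was multiplexed: SteadyGlo luminescence measured ATXN2-luciferase expression after a fluorogenic Gly-Phe-AFC viability readout (25 uM final).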
HepG2 viability: kills HepG2 cells in TGF-b inhibitor counter-screen; hit rate 0.76% among 410,000; HepG2 CAGA-GFP viability, ATP luminescence, 18 h; Potency, µM (titrated, usually from 46.1 µM), hits mostly cytotoxic
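CellTiter-Glo luminescence gave cytotoxicity after 18 hours at 37 degrees C. The cells were HepG2 CAGA-GFP in 1% FBS DMEM, stimulated with 500 pg/mL TGF-beta after compound addition. %Activity was normalised to no-cell wells (complete cell-killing) and DMSO (no toxicity), and curves were fitted and classified.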
TGFb SMAD3 inh: blocks TGF-b signaling. HepG2 CAGA-GFP TGF-b/SMAD3 reporter, GFP fluorescence, 18 h; TGF-beta stimulated, 500 pg/mL final. Potency, µM (highest dose often 46.1 µM), hits mostly inhibitors. hit rate 1.2% among 410,000. AID 588855; further: nearly all actives have a fitted effect of over 65% in size
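Cell-based qHTS in HEPG2 carrying a CAGA-GFP Smad reporter; compounds added before 500 pg/mL final TGF-beta, 18 h incubation at 37 degrees C, GFP fluorescence quantified per cell by imaging cytometry.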
S2 tox: cell viability loss in ATXN counter-screen. S2 cells (HEK-293 line with an ATXN2-luciferase reporter) viability, CellTiter-Fluor protease fluorescence, 24 h. Potency, µM (highest dose often 56.7 µM), usual class: cytotoxic. hit rate 0.49% among 400,000; further: nearly all actives have a fitted effect of over 40% in size
RORg inh: inhibitors of mouse ROR gamma transcriptional activity. P51450. hit rate 5.4% among 310,000. Drosophila S2 Gal4-RORgamma UAS-luciferase reporter, 20 h. Potency, µM (titrated, usually from 53.6 µM), most hits filed as inhibitors; further: nearly all actives have a fitted effect of over 60% in size
Target sequence (P51450 whole entry, looked up, the tested form may be a part): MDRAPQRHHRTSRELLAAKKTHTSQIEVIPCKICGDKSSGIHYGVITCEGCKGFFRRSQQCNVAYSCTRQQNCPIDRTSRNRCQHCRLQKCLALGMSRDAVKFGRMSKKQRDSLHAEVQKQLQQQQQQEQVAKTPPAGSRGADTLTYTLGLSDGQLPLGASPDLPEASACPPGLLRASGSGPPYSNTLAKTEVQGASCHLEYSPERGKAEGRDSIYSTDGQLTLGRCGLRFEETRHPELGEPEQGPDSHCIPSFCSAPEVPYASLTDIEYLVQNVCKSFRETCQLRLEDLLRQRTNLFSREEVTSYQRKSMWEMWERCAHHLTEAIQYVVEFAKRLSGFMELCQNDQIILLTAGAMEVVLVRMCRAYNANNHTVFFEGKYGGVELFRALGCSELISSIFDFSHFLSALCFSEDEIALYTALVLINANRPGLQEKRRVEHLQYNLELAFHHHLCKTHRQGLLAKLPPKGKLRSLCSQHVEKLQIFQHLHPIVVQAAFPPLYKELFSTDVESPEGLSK
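Using a luciferase readout, inhibitors were identified by reduced reporter activity in Drosophila cells coexpressing a copper-inducible Gal4–ROR gamma fusion and UAS-driven Photinus luciferase, incubated 20 hr after 700 uM copper sulfate.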
VP16 counter: inhibits Gal4-VP16 luciferase reporter, ROR gamma counter-screen | Potency, µM (titrated, usually from 53.6 µM), most hits filed as inhibitors | hit rate 3.5% among 310,000 | Drosophila S2 Gal4-VP16 UAS-luciferase, luminescence, 20 h;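 further: Gal4-VP16 expression switched on by copper sulfate through the metallothionein promoter; nearly all actives have a fitted effect of over 50% in size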
SK-N-SH 3D tox: SK-N-SH 3D spheroid viability loss. SK-N-SH 3D spheroid viability, PI/Hoechst imaging, 72 h. hit rate 70% among 65. shares compounds with ATXN2 expr inh. Potency, µM (titrated, usually from 30.7 µM), most hits filed as inhibitors
SJ-GBM2 3D tox: SJ-GBM2 spheroid viability loss, orthogonal 3D screen; SJ-GBM2 3D spheroid viability, PI/Hoechst imaging, 72 h; hit rate 80% among 65; Potency, µM (series often up to 30.7 µM), usual class: inhibitors; AID 1347136; shares compounds with ATXN2 expr inh
Daoy 3D tox: Daoy 3D spheroid viability loss. Potency, µM (top dose mostly 30.7 µM), actives largely listed as inhibitors. Daoy 3D spheroid viability, PI/Hoechst imaging, 72 h. hit rate 50% among 65. shares compounds with ATXN2 expr inh. AID 1347137
TC32 3D caspase: activates caspase in TC32 3D spheroids. hit rate 30% among 65. Potency, µM (top dose mostly 30.7 µM), usual class: inhibitors. shares compounds with ATXN2 expr inh. TC32 3D spheroids, caspase-3/7 fluorescence imaging, 24 h. AID 1347138
TC32 3D tox: TC32 3D spheroid viability loss. TC32 3D spheroid viability, PI/Hoechst imaging, 72 h. shares compounds with ATXN2 expr inh. Potency, µM (top dose mostly 30.7 µM), actives largely listed as inhibitors. hit rate 60% among 65
MG63 spheroid: reduced viability of MG-63 (6-TG R) 3D spheroids, orthogonal test; shares compounds with ATXN2 expr inh; Potency, µM (titrated, usually from 30.7 µM), actives largely listed as inhibitors; MG-63 (6-TG R) 3D spheroid viability, PI/Hoechst imaging, 72 h; AID 1347140; hit rate 50% among 65
RD 3D tox: kills RD rhabdomyosarcoma spheroids in orthogonal 3D test | RD rhabdomyosarcoma 3D spheroid viability, PI/Hoechst imaging, 72 h | hit rate 50% among 65 | shares compounds with ATXN2 expr inh | Potency, µM (top dose mostly 30.7 µM), most hits filed as inhibitors | AID 1347141
Each line names hits and unclear results; the compound was inactive in the other large screens (follow-up assays come after a bar, where shown). Only a sample is shown. The call rests on the fitted dose curve; in most records, active means well fitted curve in the direction sought with a large enough effect; inconclusive means small, poorly fitted or top-dose-only effect, or another doubt; inactive means no such curve, though single readings can be large; an effect the other way counts as inactive or inconclusive.

C=C(C)[C@H]1C2C(=O)O[C@H]1[C@H]1OC(=O)[C@@]34O[C@@H]3C[C@]2(O)[C@@]14C	none (no result: ATXN2 expr inh, HepG2 viability, TGFb SMAD3 inh, S2 tox)
O=C(N[C@H]1N=C(c2ccccc2F)c2cccc3c2N(CC3)C1=O)c1cc2ccccc2[nH]1	S2 tox inconclusive (no result: HepG2 viability, TGFb SMAD3 inh, RORg inh, VP16 counter)
CC(C)(C)NCC(O)c1cc(Cl)c(N)c(Cl)c1 (stereo not drawn)	S2 tox inconclusive
O=C(N[C@@H]1CN2CCC1CC2)c1cc(Cl)cc2[nH]cnc12	none (no result: ATXN2 expr inh, HepG2 viability, TGFb SMAD3 inh, S2 tox)
C[C@](O)(CS(=O)(=O)c1ccc(F)cc1)C(=O)Nc1ccc(C#N)c(C(F)(F)F)c1	ATXN2 expr inh inconclusive, RORg inh inconclusive (no result: HepG2 viability, TGFb SMAD3 inh, S2 tox)
CN(C)c1ccc(CNC(=O)Cn2c(=O)oc3cc(S(=O)(=O)N4CCCCCC4)ccc32)cc1	TGFb SMAD3 inh inconclusive (no result: ATXN2 expr inh, S2 tox, RORg inh, VP16 counter)
CN1CCCC2(CCN(C(=O)c3ccco3)CC2)C1	none (no result: ATXN2 expr inh, HepG2 viability, TGFb SMAD3 inh, S2 tox)
O=C=NC1CCCCC1	none (no result: ATXN2 expr inh, HepG2 viability, TGFb SMAD3 inh, S2 tox)
N#Cc1ccc(CN2CC3(CCNCC3)C2)cc1	none (no result: ATXN2 expr inh, HepG2 viability, TGFb SMAD3 inh, S2 tox)
FC(F)(F)c1ccc2c(c1)N(CCCN1CCN(CCCl)CC1)c1ccccc1S2	ATXN2 expr inh inconclusive, TGFb SMAD3 inh inconclusive, S2 tox inconclusive
CNCCCc1ccccc1	none
CN(C)C(=O)Nc1ccc(-n2nc(C(C)(C)C)oc2=O)c(Cl)c1	none (no result: ATXN2 expr inh, HepG2 viability, TGFb SMAD3 inh, S2 tox)
CCN(CC)CCc1c[nH]c2ccccc12	none (no result: HepG2 viability, TGFb SMAD3 inh, RORg inh, VP16 counter)
Cc1ccc(NC(=O)N2CCN(c3cc(-c4noc(C)n4)ccc3C)CC2)c(F)c1	TGFb SMAD3 inh inconclusive (no result: RORg inh, VP16 counter)
c1nc[nH]n1	none (no result: ATXN2 expr inh, HepG2 viability, TGFb SMAD3 inh, S2 tox)
O=c1[nH]c2ccc(Cl)cc2c(N[C@@H]2CN3CCC2CC3)c1-c1nc2ccccc2[nH]1	ATXN2 expr inh 0.068µM (no result: HepG2 viability, TGFb SMAD3 inh, S2 tox, RORg inh, VP16 counter) | SK-N-SH 3D tox 0.13µM | SJ-GBM2 3D tox 0.091µM | Daoy 3D tox 0.72µM | TC32 3D caspase 18µM | TC32 3D tox 13µM | MG63 spheroid 6.4µM | RD 3D tox inconclusive
O=C(N[C@H]1CN2CCC1CC2)c1ccc(Cl)cc1	none (no result: HepG2 viability, TGFb SMAD3 inh, S2 tox)
CC[C@H]1OC(=O)C[C@@H](O)[C@H](C)[C@@H](O[C@@H]2O[C@H](C)[C@@H](O[C@H]3C[C@@](C)(O)[C@@H](O)[C@H](C)O3)[C@H](N(C)C)[C@H]2O)[C@@H](CC=O)C[C@@H](C)C(=O)/C=C/C(C)=C/[C@@H]1CO[C@@H]1O[C@H](C)[C@@H](O)[C@@H](OC)[C@H]1OC	none (no result: RORg inh, VP16 counter)
CC(C)C[C@H](NC(=O)CNC(=O)[C@H](CCC(N)=O)NC(=O)[C@H](Cc1ccc(O)cc1)NC(=O)[C@@H](NC(=O)[C@H](Cc1ccc(O)cc1)NC(=O)CNC(=O)[C@@H](N)CCCN=C(N)N)C(C)C)C(=O)O	none (no result: ATXN2 expr inh, HepG2 viability, TGFb SMAD3 inh, S2 tox)

Compound activity (PubChem)
